Our source for the Potency and activity change, negative = inhibition values is PubChem BioAssay AID651820 (National Center for Advancing Translational Sciences (NCATS), 2012).

SMILES strings stand for the structures. Among all 340,000 compounds or so, about 12,000 (3.5%) were called active. Where a call stands in place of a potency, no number is given. Not shown: some 18% with an inconclusive outcome. For the sample, actives were picked, then their nearest neighbours and some compounds at random. Values without a mark were called inactive. Calls follow the shape of the dose curve; as a rule, active = well fitted inhibition curve with a large enough effect; inconclusive = small, poorly fitted or top-dose-only effect, or another doubt; inactive = no such curve, though single readings can be large or run the other way.
Potency is read from the fitted curve at half-maximal effect.

This assay in a line: qHTS Assay for Inhibitors of Hepatitis C Virus (HCV). As to conditions: Huh7.5.1 HCVcc-Cre infection, luciferase reporter, 44 h; series mostly up to 41.8 µM. The method in brief: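 Cells seeded at 1,000/well and cultured 4 h, then compounds added followed by HCVcc-Cre virus (~0.5 moi). After 44 h further culture, luciferase substrate was added, plates held 15 min at room temperature, and luminescence read for 15 sec.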
On the technique in general: qHTS replaces the single test concentration by a dilution series.
Turning to `Cn1c2ccccc2c(=O)c2c(=O)n(Cc3ccco3)c(COc3ccccc3)nc21`, the Potency entry is “inactive”.

`COCCN(C(=O)CSCc1ccc(C)cc1)c1c(N)n(CC(C)C)c(=O)[nH]c1=O`: the Potency entry was “inactive”.

Regarding `COc1ccc(CNC2CCCCC2)cc1`, the Potency result was “inactive”.

In the case of `COc1ccc(-n2c(-c3ccc(OC)c(OC)c3)n[nH]c2=S)cc1`, the Potency entry is “inactive”.

On to `COc1cccc(NC(=S)NCc2ccco2)c1`, for which the Potency entry was “inactive”.

For `CC(=O)Nc1ccc(NC(=O)CSc2ncnc3c2cnn3Cc2ccccc2)cc1`, the Potency entry is “inactive”.

As for `CCc1ccc(C(CNc2nc(C(F)(F)F)nc3ccccc23)N(C)C)cc1` (stereo not given), the Potency entry is “inactive”.

As to `C[C@@H]1NS(=O)(=O)c2cc(Cl)ccc2O[C@@H]1c1ccccc1`, the Potency result was “inactive”.

For the compound `CN(C(=O)CSc1cccc[n+]1[O-])C1CCCCC1`, the Potency entry was “inactive”.

Turning to `CCc1noc(C)c1C(=O)N1CCCSC1=Nc1ccccc1OC`, the activity change, negative = inhibition was 9.92% [at 8.37 µM].

Consider `CCCC[C@@H]1CN=C(N)N1CCc1cccc(F)c1`, for which the Potency result is “inactive”.

Take `Cc1ccc(OCCOCCOc2ccc(Br)cc2/C=N\NC(=O)c2ccncc2)cc1`: the Potency entry was “inactive”.

For `Cc1ccc(C(=O)NCC(c2cccs2)N(C)C)cc1S(=O)(=O)N1CCOCC1` (stereo not given), the Potency entry is “inactive”.

For `O=C(CSc1nc(-c2ccco2)cc(C(F)(F)F)n1)N1CCc2ccccc2C1`, the Potency is 11.2 µM (active).

For the compound `Cc1ccc(N(Cc2cc3ccccc3[nH]c2=O)C(=O)c2cccs2)cc1`, the Potency result is “inactive”.

Consider `O=C(Cc1ccc(Cl)cc1)c1ccccc1`, for which the Potency result was “inactive”.

As to `Cn1nnnc1SCC(=O)Nc1nc2ccccc2s1`, the Potency entry is “inactive”.

On to `CS(=O)(=O)N1CCN(c2ccc(C(=O)NC3C4CC5CC(C4)CC3C5)cc2[N+](=O)[O-])CC1` (stereo not given), for which the Potency was 11.2 µM (active).

Turning to `CC(C)COc1ccc(C(=O)OCC(=O)NCCC2=CCCCC2)cc1`, the Potency entry is “inactive”.

For `COc1ccccc1C(=O)NCC(=O)OCC(=O)Nc1nnc(-c2ccccc2)o1`, the Potency result is “inactive”.

In the case of `CSc1ncnc2sc(C)c(C)c12`, the Potency entry is “inactive”.

With `O=C(NCC1(N2CCCCC2)CCCCC1)c1ccc(NS(=O)(=O)c2ccc(F)cc2)cc1`, the Potency result is “inactive”.

In the case of `CCN(CC)CCNC(=O)c1sc2ncn(CC(=O)Nc3ccc(C)c(Cl)c3)c(=O)c2c1C`, the Potency is 8.91 µM (active).

`COC(=O)C1=C(c2ccc(F)cc2F)C[C@@H]2CC[C@H]1N2C(=O)NC1CC1`: the Potency result was “inactive”.

Turning to `COc1ccc(CCNC(=O)C2CCCN(Cc3nc(-c4cccc(Cl)c4)oc3C)C2)cc1OC` (stereo not given), the Potency is 10 µM (active).

Take `CC(C)CCNc1nc(N2CCCC2)c2c(c1C#N)CCN(C)C2`: the Potency is 12.6 µM (active).

On to `Cc1cccc(-c2oc3ccc(-c4ccc5c(c4)OCO5)cc3c2C#Cc2cncn2C)c1`, for which the Potency result is “inactive”.

For the compound `COc1cccc(NC(=O)CS(=O)(=O)c2cn(CC(=O)N3CCOCC3)c3ccccc23)c1`, the Potency result is “inactive”.

Turning to `Cc1ccc(/C=C/C(=O)OCC(=O)NCc2ccc(Cl)cc2)o1`, the Potency entry was “inactive”.

As to `CCCCCCOC(=O)NCC(O)c1ccccc1` (stereo not given), the Potency entry was “inactive”.

In the case of `O=C(OCC(=O)N1CCN(C(=O)c2ccco2)CC1)c1ccc(Cl)c(Cl)c1`, the Potency entry was “inactive”.

Take `Cc1ccc(C)c(OCC(=O)NNC(=O)C2CCC2)c1`: the Potency result was “inactive”.

`COCCN(C(=O)C(C)N1C(=O)c2ccccc2C1=O)c1c(N)n(CC(C)C)c(=O)[nH]c1=O` (stereo not given): the Potency entry was “inactive”.

Turning to `CCCCn1c(SCC(=O)NCC2CCCO2)nc2ccc(N3CCOCC3)cc2c1=O` (stereo not given), the Potency entry is “inactive”.

For the compound `CC1=CC(C)(C)Nc2ccc(OC(=O)CN3C(=O)C4CCCCC4C3=O)cc21` (stereo not given), the Potency was 11.2 µM (active).

As to `CC(C)(C)c1ccc(C(=O)NCc2ccco2)cc1`, the Potency entry is “inactive”.

Regarding `COc1cccc(C(O)c2nc3ccccc3n2C)c1` (stereo not given), the Potency entry was “inactive”.

Regarding `Cc1nnc(N/N=C/c2ccccn2)[nH]c1=O`, the Potency was 3.55 µM (active).

As to `O=C(COc1ccc(Br)cc1F)NCC1(N2CCCCC2)CCCCC1`, the Potency entry is “inactive”.

With `O=C(NNC(=O)c1cc(-c2ccccc2Cl)nc2ccccc12)c1csc(N2CCOCC2)n1`, the Potency result was “inactive”.

Take `CCCCn1c(=O)c(C(C)=O)c(O)c2ccccc21`: the Potency result is “inactive”.

Take `O=C1NCC(Nc2ccccc2)C(=O)N1` (stereo not given): the Potency entry was “inactive”.

In the case of `COc1ccc2c(CC(=O)NNC(=O)c3ccccc3F)coc2c1`, the Potency result was “inactive”.

As to `CN(C)CCOCCOc1ccc(Cl)c2ccccc12`, the Potency is 10 µM (active).

For the compound `COCCCNC(=O)CSc1nc2ccc(N3CCOCC3)cc2c(=O)n1CCc1ccccc1`, the Potency entry is “inactive”.

On to `C=C(C)CNc1cc(S(=O)(=O)N2CCOCC2)ccc1Oc1ccccc1`, for which the Potency entry was “inactive”.

Turning to `Cc1cccc(-n2ncc(C#N)c2-n2cccc2)c1`, the Potency result is “inactive”.

Take `O=C(CN1CCOCC1)Nc1cc(Cl)ccc1Cl`: the Potency result is “inactive”.

Regarding `Cc1ccccc1NC(=O)Cc1nc(COC(=O)c2ccc(C(F)(F)F)cc2)cs1`, the Potency result is “inactive”.

`COc1cc(CC(=O)Nc2nc(-c3ccc(F)c(F)c3)cs2)cc(OC)c1OC`: the Potency was 10 µM (active).

Regarding `Cc1ccc(NC(=O)C(C)OC(=O)C2CC3CCCC(C2)C3=O)cc1S(=O)(=O)N1CCOCC1` (stereo not given), the Potency entry is “inactive”.

As to `Brc1cnc2ccccc2c1N1CCCCC1`, the Potency result is “inactive”.

Take `CCN(C(=O)COC(=O)c1sccc1C)c1c(N)n(Cc2ccccc2)c(=O)[nH]c1=O`: the Potency entry is “inactive”.

Consider `COc1ccccc1OCc1nc2ccccc2s1`, for which the Potency entry was “inactive”.

For the compound `CCOc1ccc(Br)cc1S(=O)(=O)N1CCC(C(=O)O)CC1`, the Potency result was “inactive”.
